Assay outcomes from PubChem.
JMJD2A Tudor inh: inhibitors of human JMJD2A Tudor domain; O75164; AlphaScreen JMJD2A-Tudor / H3K4me3 peptide binding; Potency, µM (titrated, usually from 114 µM), for inactives: top-dose activity change, negative = inhibition, actives largely listed as inhibitors; hit rate 4.4% among 390,000; further: potency means the concentration at half of the fitted maximal effect; on the % scale 0 is the no-effect control and ±100 the full control effect; nearly all actives have a fitted effect of over 50% in size
BAZ2B block: blocks human BAZ2B. AID 504333. AlphaScreen BAZ2B-H3K14Ac peptide displacement. Q9UIF8. Potency, µM (titrated, usually from 114 µM), inactives show at the highest dose activity change, negative = inhibition, usual class: inhibitors. hit rate 4.4% among 360,000; further: potency means the concentration at half of the fitted maximal effect; on the % scale 0 is the no-effect control and ±100 the full control effect; nearly all actives have a fitted effect of over 60% in size
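BAZ2B (50 nM) with biotin-H3(5-23)K14Ac peptide (50 nM) in PBS pH 7.4, 0.01% Tween-20, preformed 30 min, then compound 30 min at room temperature; top concentration 110uM. AlphaScreen streptavidin donor/nickel chelate acceptor beads (10 ug/mL final), 20 min dark, signal read.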
PLK1 PBD inh: PLK1 (human) polo-box domain binding inhibition. Plk1 PBD binding of FITC phosphopeptide, fluorescence polarization. Potency, µM, for inactives: max response, negative = inhibition, usual class: inhibitors. hit rate 2.8% among 360,000. AID 720504; further: potency means the concentration at half of the fitted maximal effect; series mostly up to about 57 µM; on the % scale 0 is the no-effect control and ±100 the full control effect; nearly all actives have a fitted effect of over 65% in size
Target sequence (P53350 whole entry, looked up, the tested form may be a part): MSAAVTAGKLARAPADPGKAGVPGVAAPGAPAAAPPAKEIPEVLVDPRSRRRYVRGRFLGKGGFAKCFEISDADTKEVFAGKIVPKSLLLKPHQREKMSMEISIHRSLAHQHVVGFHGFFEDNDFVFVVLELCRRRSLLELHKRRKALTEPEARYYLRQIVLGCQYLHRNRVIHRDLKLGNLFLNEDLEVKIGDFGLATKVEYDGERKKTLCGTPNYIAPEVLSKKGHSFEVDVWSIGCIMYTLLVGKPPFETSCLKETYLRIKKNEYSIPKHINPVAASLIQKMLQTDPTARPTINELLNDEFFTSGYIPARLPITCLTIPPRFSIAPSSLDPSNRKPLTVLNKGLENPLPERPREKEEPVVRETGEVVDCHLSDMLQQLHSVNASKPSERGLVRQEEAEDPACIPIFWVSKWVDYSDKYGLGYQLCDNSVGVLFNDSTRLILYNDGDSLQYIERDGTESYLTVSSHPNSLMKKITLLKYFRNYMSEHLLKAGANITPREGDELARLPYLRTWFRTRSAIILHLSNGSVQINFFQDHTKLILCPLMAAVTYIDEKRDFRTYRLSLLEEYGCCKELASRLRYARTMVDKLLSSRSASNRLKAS
G9a inh: G9a (human) methyltransferase inhibition; AID 504332; hit rate 8.8% among 350,000; Q96KQ7; G9a H3K9 monomethylation, AlphaScreen, 2 h; Potency, µM (top dose mostly 102 µM), without a hit: top-dose activity, negative = inhibition, most hits filed as inhibitors; further: potency means the concentration at half of the fitted maximal effect; on the % scale 0 is the no-effect control and ±100 the full control effect; nearly all actives have a fitted effect of over 75% in size
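AlphaScreen detection with an anti-monomethyl H3K9 antibody quantified product after a 2 h room-temperature reaction containing 500 nM biotinylated H3K9 peptide, 20 µM SAM and 20 nM enzyme, which had been preincubated 15 min with compound.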
PI5P4Ka inh: PI5P4K alpha (human) kinase inhibition; P48426; PI5P4Kalpha enzyme, ADP-Glo luminescence, 60 min; active compounds read low; max response, %; hit rate 1.2% among 330,000; active means max response of -50% or lower; inconclusive means between -30% and -50%; inactive means -30% or higher; further: value at the top dose of about 77 µM; on the % scale 0 is the no-effect control and ±100 the full control effect
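Single end-point luminescence (ADP-Glo) quantified ADP from PI5P4Kalpha turnover; ATP 5 microM final, 1 h at RT, 0.1% CHAPS and 0.28 mM EGTA in HEPES pH 7.4.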
HP1b binding inh: inhibitors of HP1-beta chromodomain binding to methylated histone tails. P83916. AlphaScreen HP1-beta / biotin-H3K9me3 peptide binding. Potency, µM (doses to about 114 µM), for the others: top-dose activity change, negative = inhibition, usual class: inhibitors. hit rate 0.56% among 390,000; further: potency means the concentration at half of the fitted maximal effect; nearly all actives have a fitted effect of over 70% in size
Target sequence (P83916 whole entry, looked up): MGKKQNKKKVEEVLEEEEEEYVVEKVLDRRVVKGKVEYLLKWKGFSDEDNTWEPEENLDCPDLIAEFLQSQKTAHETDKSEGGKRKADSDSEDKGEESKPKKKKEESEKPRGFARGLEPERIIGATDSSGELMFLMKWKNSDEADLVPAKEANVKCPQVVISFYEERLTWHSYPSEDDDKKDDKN
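AlphaScreen: HP1-beta (50 nM) preformed 30 min with biotin-H3(1-18)K9me3 peptide (50 nM) in PBS pH 7.4, 0.01% Tween-20. Compound added for 30 min at RT, then streptavidin donor/nickel chelate acceptor beads (10 ug/mL) for 30 min.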
* hit, by the source's call; ? = inconclusive; · = not tested or not shown; [ ] = another dose, or the depositor's remark. Sampled rows, rich in hits. Any-hit rate of the full collection: about 12%. Unless noted, the call rests on the fitted dose curve; in most records, active means well fitted curve in the direction sought with a large enough effect; inconclusive means small, poorly fitted or top-dose-only effect, or another doubt; inactive means no such curve, though single readings can be large; an effect the other way counts as inactive or inconclusive.

SMILES | JMJD2A Tudor inh | BAZ2B block | PLK1 PBD inh | G9a inh | PI5P4Ka inh | HP1b binding inh
CCN1CCN(C(=S)c2ccc(OCC(=O)NCc3ccccc3)cc2)CC1 | -27% | -17% | 11µM* | 10µM* | 2 | -15%
O=C(Nc1cc(Cl)ccc1-n1cncn1)c1cc(F)cc(F)c1 | -5% | 9% | -1% | 50µM* | 4 | 12%
CC(C)c1ccc(OCC(=O)Nc2cc(-c3ccccc3)no2)cc1 | -14% | 13% | · | 29%[59 µM] | · | 68%
Cc1c(C)[n+](=O)c2c(n1[O-])C(Br)CCC2Br (stereo not drawn) | 79µM* | 79µM* | -11% | 1µM* | 4 | 31%
O=C(O)COc1ccccc1/C=N/NC(=O)CNC(=O)c1ccc(F)cc1 | -7%[11.4 µM] | ? | 8.4µM* | · | -18 | -8%
CCN(C)C1CN(Cc2cn(Cc3ccc(Cl)cc3)nn2)S(=O)(=O)C1 (stereo not drawn) | · | · | 0% | · | 0 | ·
CCOc1ccccc1N1CCN(S(=O)(=O)c2ccc3c4c(cccc24)C(=O)N3)CC1 | 56µM* | 50µM* | -9% | ? | ? | -16%
COCCNC(=O)C(c1ccc(OC)cc1)N(CCOC)C(=O)CCC(=O)Nc1nccs1 (stereo not drawn) | -6% | 11% | -8% | -8% | 2 | 49%
Cc1cc(-c2ccco2)n2c(nc3ccccc32)c1C#N | -13%[11.4 µM] | 9% | 11µM* | ? | ? | 0%
Nc1ccccc1S(=O)(=O)Nc1cccc2cccnc12 | 56µM* | · | · | · | · | ·
Nc1nc(CSC(=S)N2CCN(c3ccccc3)CC2)nc(Nc2ccc(F)cc2)n1 | 56µM* | ? | -15% | ? | 2 | ?
OCCNCCCCOc1cccc(Br)c1 | -5% | 3% | 0% | -19%[59 µM] | -4 | 47%
CCOc1ccc(C2C(C(=O)c3ccc(C)o3)=C(O)C(=O)N2Cc2cccnc2)cc1 (stereo not drawn) | 89µM* | -27% | -20% | 40µM* | -3 | ·
Nc1c(C(=O)NCc2cccnc2)sc(=S)n1-c1ccccc1 | ? | -11% | 17µM* | ? | · | -43%
Cn1sccc1=O | -20% | -11% | 15µM* | 1.8µM* | ? | 42%
CN(C)S(=O)(=O)c1ccc(/C(O)=C2/C(=O)C(=O)N(Cc3cccnc3)C2c2ccco2)cc1 (stereo not drawn) | ? | ? | -11% | ? | -8 | 15%
CCOc1ccc(NC(=O)CCc2c(C)nc3c(c(C)nn3-c3ccccc3)c2C)cc1 | -2% | 2% | · | -3%[59 µM] | · | 38%
COc1c(/C=N/NC(=O)c2ccncc2)c(CCN(C)C(C)=O)cc2c1OCO2 | 3% | -13% | -5% | 50µM* | 1 | 3%
O=C(CNC(=O)c1cncc(Br)c1)Nc1ccc(F)c(F)c1F | 3% | -5% | -3% | 3% | 2 | 21%[57 µM]
CSc1ccc(CCNC(=O)c2csc3c2CCCCC3)cc1 | -11% | 0% | · | 14%[59 µM] | · | 17%
Cc1ccc(S(=O)(=O)Nc2ccncc2)c(C)c1 | 89µM* | -3% | -5% | -92% | 0 | 3%
C/C(=N\NC(=S)Nc1ccc(C(C)C)cc1)c1ccc2c(c1)OCO2 | -29% | ? | -6% | ? | 2 | -20%
COc1ccc(OCC(O)Cn2c(=N)n(CCN3CCCCC3)c3ccccc32)cc1 (stereo not drawn) | ? | -6% | 2.7µM* | ? | ? | ?
COc1ccccc1C(CNc1ccc(S(=O)(=O)N2CCCC2)cc1[N+](=O)[O-])N(C)C (stereo not drawn) | ? | ? | 0% | -49% | 4 | ?
Cc1ccc(NC(=O)c2cncc(Br)c2)cc1S(=O)(=O)N(C)C | 13µM* | 3% | 15µM* | 13% | -15 | ?
SMILES | JMJD2A Tudor inh | BAZ2B block | PLK1 PBD inh | G9a inh | PI5P4Ka inh | HP1b binding inh
S=C1CCSc2ccc(Cl)cc2N1 | -5% | -1% | -3% | 6%[59 µM] | -2 | 38%
Cc1nc2ccccn2c1C(=O)N/N=C/c1ccccc1 | -3% | -3% | -12% | 8%[2.33 µM] | 0 | 20%
Cc1nc(C)c(C(=O)C2=C(O)C(=O)N(CCN3CCOCC3)C2c2cccs2)s1 (stereo not drawn) | ? | -32% | -7% | ? | -21 | 35%
O=C(CSc1ccc(Br)cc1)NCC1(N2CCCCC2)CCCCC1 | -16% | · | -13% | · | 0 | -3%
COc1ccccc1-c1sc2cc3c(cc2c1C#CC1(O)CCCCC1)OCO3 | -25% | 79µM* | -2% | 4%[0.501 µM] | 20 | 62%
COc1ccc(-n2cc(CNCc3cnc4ccccn34)c(-c3cccc(F)c3)n2)cc1 | -23%[11.4 µM] | 45µM* | -4% | · | 8 | -25%
O=C1CCc2cc(NS(=O)(=O)c3ccc([N+](=O)[O-])cc3)cc3c2N1CC3 | -19% | 3% | -4% | 45µM* | 6 | 21%
Cc1cc(C)c(NC(=O)CCc2c(C)noc2C)c(C)c1 | -8% | 10% | 4% | 24%[12.7 µM] | 7 | 26%
COc1ccc(Nc2nc(Cl)c(C=O)s2)cc1 | · | 15% | · | -1% | · | ·
COc1ccc(C2C(C(=O)c3ccco3)=C(O)C(=O)N2CCN2CCOCC2)cc1 (stereo not drawn) | ? | -16% | -1% | 50µM* | 2 | 20%
CN(C(=O)CSc1nnc(C(F)(F)F)n1C)c1c(N)n(Cc2ccccc2)c(=O)[nH]c1=O | · | · | -8% | · | 1 | ·
COc1cc(/C=N/NC(=O)c2ccc(CSc3nncn3C)cc2)cc(OC)c1O | -12% | -20% | -5% | 13µM* | -4 | 9%
COc1ccc(NC(=O)c2csnn2)cc1 | -3% | -35% | · | ? | · | 41%
COc1ccc(-n2c(NC(=O)c3ccco3)c(C#N)c3nc4ccccc4nc32)cc1 | -22%[57.1 µM] | 6% | ? | -7%[59 µM] | -28 | 66%
Cn1nnc2c(N3CCN(c4ccc(F)cc4)CC3)ncnc21 | 40µM* | -13% | · | -27%[59 µM] | · | 12%
CC(C)NC(=O)C1(C)CCCN1C/C=C/c1ccccc1 (stereo not drawn) | · | · | -9% | · | -1 | ·
CCOc1cc(/C=C2\SC(=S)N(Nc3ccccc3)C2=O)ccc1O | 0%[11.4 µM] | 20µM* | ? | ? | -16 | 50µM*
Cc1ccc(C)c(-n2c(-c3csc(C)c3)n[nH]c2=S)c1 | 22µM* | -29% | -20% | 0.28µM* | · | -1%
O=C(O)CC(CCc1ccccc1)OC1OC(CO)C(O)C(O)C1O (stereo not drawn) | 8.9µM* | ? | 5% | ? | -68* | ?
CCCCC(=O)Nc1ccc(C(=O)NNC(=O)CCCOc2ccc(Cl)cc2Cl)cc1 | -32% | 4% | -14% | 50µM* | -7 | 8%
CC1=C(C)C(=O)C(N2CCOCC2)=CC1=O | -27% | ? | -12% | 45µM* | 3 | -3%
COC(=O)c1cc(CNC(=O)CCCSc2ccccc2)ccc1OC | -11% | 2% | -20% | ? | 0 | 0%
